Values without a mark were called inactive. Calls of active or inactive are those of the source.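 Rule for the calls, unless noted: active = mean inhibition above 46.5%, the solvent-only control mean plus 3 SD; inactive = the rest.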
How the values were obtained:
[1] = test system: transactivating tegument protein VP16 (Human herpesvirus 1); experiment: compounds suppressing VP16-driven luciferase signal – cell-based, luminescence, single concentration, counter-screen for SRC2 inhibitor project (AID 652007; in the data active = inhibition above about 36%); details: cell-based VP16 transactivation luciferase reporter, at 8.9 µM, hits give high values
[2] = molecular target: Nuclear receptor coactivator 2 (Homo sapiens) (UniProt Q15596); experiment: inhibition of GAL4-SRC2 driven luciferase expression – cell-based, luminescence, HEK293, triplicate, confirmation (AID 652008); details: HEK293 GAL4-SRC2 luciferase reporter, at 8.9 µM, hits give high values;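 note: 0% = DMSO-treated cells and 100% = Gossypol at 36 µM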
Nuclear receptor coactivator 2 (Homo sapiens), sequence (Q15596 whole entry, looked up, the tested form may be a part): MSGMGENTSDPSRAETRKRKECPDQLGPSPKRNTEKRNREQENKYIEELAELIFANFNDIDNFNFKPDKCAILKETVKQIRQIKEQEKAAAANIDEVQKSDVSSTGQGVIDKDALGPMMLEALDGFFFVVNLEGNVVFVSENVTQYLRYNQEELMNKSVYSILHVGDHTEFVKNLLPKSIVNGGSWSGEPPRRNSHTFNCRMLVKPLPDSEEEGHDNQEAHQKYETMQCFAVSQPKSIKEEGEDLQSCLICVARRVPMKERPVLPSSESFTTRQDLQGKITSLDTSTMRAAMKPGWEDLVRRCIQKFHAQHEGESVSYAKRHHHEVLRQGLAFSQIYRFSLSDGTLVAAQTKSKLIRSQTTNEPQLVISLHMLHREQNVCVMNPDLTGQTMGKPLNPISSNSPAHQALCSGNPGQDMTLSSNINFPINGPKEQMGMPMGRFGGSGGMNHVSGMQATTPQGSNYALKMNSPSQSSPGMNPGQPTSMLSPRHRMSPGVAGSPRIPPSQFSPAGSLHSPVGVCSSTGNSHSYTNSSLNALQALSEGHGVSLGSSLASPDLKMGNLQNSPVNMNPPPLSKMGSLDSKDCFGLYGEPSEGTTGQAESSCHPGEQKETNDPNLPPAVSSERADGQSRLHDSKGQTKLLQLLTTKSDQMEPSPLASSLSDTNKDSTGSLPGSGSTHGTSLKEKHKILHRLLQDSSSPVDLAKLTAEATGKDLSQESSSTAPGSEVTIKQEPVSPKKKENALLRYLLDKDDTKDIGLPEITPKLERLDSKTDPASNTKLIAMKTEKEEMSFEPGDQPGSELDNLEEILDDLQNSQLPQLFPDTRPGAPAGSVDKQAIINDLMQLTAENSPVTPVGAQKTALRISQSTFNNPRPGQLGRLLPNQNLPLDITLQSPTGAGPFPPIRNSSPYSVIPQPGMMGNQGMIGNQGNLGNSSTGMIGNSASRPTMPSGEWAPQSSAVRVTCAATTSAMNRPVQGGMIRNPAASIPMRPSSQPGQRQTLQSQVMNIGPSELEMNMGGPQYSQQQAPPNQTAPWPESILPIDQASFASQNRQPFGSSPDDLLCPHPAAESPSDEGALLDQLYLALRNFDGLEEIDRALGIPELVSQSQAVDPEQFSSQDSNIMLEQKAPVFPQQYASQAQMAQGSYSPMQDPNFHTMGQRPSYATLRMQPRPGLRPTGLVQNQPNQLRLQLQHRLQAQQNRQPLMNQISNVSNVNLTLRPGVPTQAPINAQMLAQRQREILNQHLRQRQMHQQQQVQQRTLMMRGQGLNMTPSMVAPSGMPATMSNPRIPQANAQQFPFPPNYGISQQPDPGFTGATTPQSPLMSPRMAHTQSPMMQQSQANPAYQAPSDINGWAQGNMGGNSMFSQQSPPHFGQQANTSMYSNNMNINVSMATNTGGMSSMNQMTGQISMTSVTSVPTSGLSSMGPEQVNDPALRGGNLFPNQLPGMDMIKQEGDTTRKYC

SMILES	inhibition [1]	inhibition [2]
CC(=O)Nc1cccc(NC(=O)CSc2nc(C3CC3)nc3ccccc23)c1	-2.73%	27.2%
CCCc1cc(=O)n2nc(N3CCC(C(=O)N4CCN(c5cccc(OC)c5)CC4)CC3)sc2n1	-1.33%	17.2%
Cc1ccc(NC(=O)CSc2ncnc3ccccc23)cc1S(=O)(=O)N1CCCCC1	6.85%	30%
CC1CCCc2sc3ncn(N)c(=N)c3c21 (configuration not stated)	-0.69%	1.19%
COc1ccc(OCC(=O)Nc2ccc3c(c2)C(=O)NC3=O)cc1	-1.89%	-9.88%
C[n+]1cc2c3c(ccc2c2ccc4cc5c(cc4c21)OCO5)OCO3	96% (active)	98.7% (active)
CCOC(=O)c1[nH]c(=S)n(-c2ccccc2)c1C(=O)OCC	-1.17%	-17.4%
Cc1ccc(NC(=O)c2nc(S(=O)(=O)Cc3ccccc3)ncc2Cl)cc1	56.5% (active)	74.4% (active)
CCOC(=O)N1C(=O)[C@@](c2ccc(Cl)cc2)(C(C)C)N1C(=O)OCC	-14%	16.6%
COc1ccc2c(n1)Sc1nc3ccccc3nc1N2	-80.4%	-87.5%
O=C(COc1ccc2c(c1)CCC2)Nc1ccccn1	2.76%	41%
Cc1sc(NC(=O)CCCC(=O)O)c(C(N)=O)c1-c1ccccc1	37.1% (active)	75.5% (active)
CCc1cccc(C)c1NC(=O)CSc1nnc(CCCOc2ccc(Cl)cc2Cl)n1C	-13.2%	-8.02%
CCC/C(C#Cc1ccsc1)=C1/c2ccccc2C(=O)N1c1ccccc1	-8.53%	-18.8%
Cc1ccc(C(=O)Nc2nc3ccccc3[nH]2)cc1	-3.8%	49.1% (active)
COc1ccc(OC)c(C2C(C#N)=C(N)Oc3c2c(C)nn3-c2cccc(Cl)c2)c1 (configuration not stated)	3%	4.46%
